Laboratory results: PubChem BioAssay AID1159580 (chemical genetic matrix, 2015)
About 2,000 (36%) of roughly 5,500 compounds were called active. Not shown: some 18% with an inconclusive outcome. Rule as the data show it: active = normalized growth mostly below about 0.91 (no sharp cut-off); inconclusive = no clear call, values can overlap the other calls; inactive = mostly above about 0.92. The list shows a part of the results.

Test: chemical genetic growth profiling, strain panel (AID 1159580);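 also: tested at 20 µM; growth read once vehicle control cultures reached saturation at 30 °C; 1 = growth at the plate median or of vehicle wells; lower values mean less growth of the strain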
Conditions: S. cerevisiae deletion strains, growth OD

Measured: normalized growth

CC(C)COC(=O)OCN1C(=O)CN(CCN2CC(=O)N(COC(=O)OCC(C)C)C(=O)C2)CC1=O
inactive: locus YAL040C, strain CLN3, active compounds read low 1.01 | locus YCL061C, strain MRC1 (second series), active compounds read low 1.01 | locus YDR150W, strain NUM1, active compounds read low 1.01 | locus YDR363W, strain ESC2, active compounds read low 1.01 | locus YER002W, strain NOP16, active compounds read low 0.997 | locus YGR078C, strain PAC10, active compounds read low 1 | locus YJR075W, strain HOC1, active compounds read low 1.01 | locus YMR307W, strain GAS1, active compounds read low 1.01 | locus YNL175C, strain NOP13, active compounds read low 1 | locus YNL197C, strain WHI3, active compounds read low 0.999 | locus YNL224C, strain SQS1, active compounds read low 0.996 | locus YNL322C, strain KRE1, active compounds read low 1.01 | locus YOR083W, strain WHI5 (second series), active compounds read low 1.01 | locus YPL055C, strain LGE1, active compounds read low 1.03

CCCCCc1ccc(S(=O)(=O)Nc2ccc3c(c2)C(=O)OC3)cc1
active: locus YLR113W, strain HOG1, active compounds read low 0.86
inactive: locus YAR019C, strain CDC15, active compounds read low 0.991 | locus YBL105C, strain PKC1, active compounds read low 0.994 | locus YBR135W, strain CKS1, active compounds read low 0.981 | locus YBR136W, strain MEC1, active compounds read low 0.982 | locus YBR160W, strain CDC28, active compounds read low 0.984 | locus YDL017W, strain CDC7, active compounds read low 0.985 | locus YDL028C, strain MPS1, active compounds read low 0.983 | locus YDL101C, strain DUN1, active compounds read low 0.998 | locus YDL108W, strain KIN28, active compounds read low 0.982 | locus YDL132W, strain cdc53, active compounds read low 0.985 | locus YDL214C, strain PRR2, active compounds read low 0.948 | locus YDR052C, strain DBF4, active compounds read low 0.998 | locus YDR054C, strain cdc34, active compounds read low 0.974 | locus YDR226W, strain ADK1, active compounds read low 0.987 | locus YDR477W, strain SNF1, active compounds read low 0.972 | locus YER123W, strain YCK3, active compounds read low 0.969 | locus YER133W, strain GLC7, active compounds read low 0.951 | locus YFL009W, strain cdc4, active compounds read low 0.981 | locus YFL029C, strain CAK1, active compounds read low 0.983 | locus YFR003C, strain YPI1, active compounds read low 0.987 | locus YFR019W, strain FAB1, active compounds read low 0.975 | locus YFR028C, strain CDC14, active compounds read low 0.985 | locus YGR040W, strain KSS1, active compounds read low 0.949 | locus YGR052W, strain FMP48, active compounds read low 1.03 | locus YGR092W, strain DBF2, active compounds read low 0.992 | locus YHR030C, strain SLT2, active compounds read low 0.997 | locus YHR079C, strain IRE1, active compounds read low 0.977 | locus YHR082C, strain KSP1, active compounds read low 1.02 | locus YHR205W, strain SCH9, active compounds read low 0.963 | locus YIL147C, strain SLN1, active compounds read low 0.983 | locus YJL095W, strain BCK1, active compounds read low 0.967 | locus YJL128C, strain PBS2, active compounds read low 0.944 | locus YJL157C, strain FAR1, active compounds read low 0.953 | locus YJR016C, strain ILV3, active compounds read low 0.977 | locus YJR066W, strain TOR1 (second series), active compounds read low 0.937 | locus YJR066W, strain TOR1, active compounds read low 1.02 | locus YKL048C, strain ELM1, active compounds read low 0.967 | locus YKL067W, strain YNK1, active compounds read low 0.959 | locus YKL101W, strain HSL1, active compounds read low 0.933 | locus YKL193C, strain SDS22, active compounds read low 0.978 | locus YKL203C, strain TOR2, active compounds read low 1.02 | locus YLR133W, strain CKI1, active compounds read low 0.963 | locus YLR403W, strain SFP1, active compounds read low 0.938 | locus YML070W, strain DAK1, active compounds read low 0.945 | locus YMR001C, strain CDC5, active compounds read low 0.986 | locus YMR205C, strain PFK2 (second series), active compounds read low 0.963 | locus YMR277W, strain FCP1, active compounds read low 0.982 | locus YNL006W, strain LST8, active compounds read low 0.99 | locus YNL020C, strain ARK1, active compounds read low 0.966 | locus YNL161W, strain CBK1, active compounds read low 0.978 | locus YNL183C, strain NPR1, active compounds read low 0.964 | locus YNL207W, strain RIO2, active compounds read low 0.967 | locus YNL222W, strain SSU72, active compounds read low 0.978 | locus YNL307C, strain MCK1 (second series), active compounds read low 0.979 | locus YOL078W, strain AVO1, active compounds read low 0.979 | locus YOL136C, strain PFK27, active compounds read low 0.948 | locus YOR061W, strain CKA2, active compounds read low 0.976 | locus YOR119C, strain RIO1, active compounds read low 1.01 | locus YOR231W, strain MKK1, active compounds read low 0.917 | locus YOR329C, strain SCD5, active compounds read low 0.985 | locus YPL031C, strain PHO85, active compounds read low 0.966 | locus YPL153C, strain RAD53, active compounds read low 0.951 | locus YPL204W, strain HRR25, active compounds read low 0.942 | locus YPL209C, strain IPL1, active compounds read low 0.981 | locus YPL256C, strain CLN2, active compounds read low 0.923 | locus YPR025C, strain CCL1, active compounds read low 0.983 | locus YPR106W, strain ISR1, active compounds read low 0.971 | locus YPR111W, strain DBF20, active compounds read low 0.954 | strain NNK1, active compounds read low 0.976 | strain TSCII, active compounds read low 0.988
